Assay outcomes: PubChem BioAssay, National Center for Advancing Translational Sciences (NCATS)
A549 tox: Nrf2 qHTS screen for inhibitors: counterscreen for cytotoxicity | A549 ARE-Fluc cells, CellTiter-Fluor viability, 18-24 h | Potency, µM (highest dose often 46 µM), usual class: inhibitors | 0.16% of 390,000 active | AID 504648, 2011
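A549 ARE_Fluc cells in 5% FBS OPTI-MEM were exposed to compounds in concentration-response for 18-24 h at 37 deg C. Viability was read by CellTiter-Fluor fluorescence (Ex 405/Em 525) after 30 min, before the luciferase read.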
ATXN2 expr inh: Primary qHTS for Inhibitors of ATXN expression | 0.72% of 360,000 active | Potency, µM (titrated, usually from 57 µM), hits mostly inhibitors | HEK-293 ATXN2-luciferase reporter, luminescence, 24 h | AID 1745845, 2022; note: nearly all actives have a fitted effect of over 55% in size
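qHTS (up to 57 uM final) was run with 24 h compound exposure of reporter cells at 37 °C. Each well was multiplexed: SteadyGlo luminescence measured ATXN2-luciferase expression after a fluorogenic Gly-Phe-AFC viability readout (25 uM final).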
Nrf2 activator: qHTS of Nrf2 Activators; AREc32 ARE-luciferase reporter (MCF7-derived line), luminescence, 24 h; 0.31% of 410,000 active; Potency, µM (doses to about 46.1 µM), actives largely listed as activators; note: nearly all actives have a fitted effect of over 65% in size
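Nrf2 activation is followed as ARE-luciferase induction in the AREc32 line after one day of compound treatment; luminescence is read with Steady-Glo.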
Nrf2 block: Nrf2 qHTS screen for inhibitors; A549 ARE-Fluc reporter, luciferase luminescence, 18-24 h; Potency, µM (doses to about 46 µM), hits mostly inhibitors; 2.1% of 360,000 active; AID 504444, 2011; note: nearly all actives have a fitted effect of over 60% in size
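Nrf2 activity is the BugLite luminescence, read 15 min after reagent at room temperature, following CellTiter-Fluor cytotoxicity readout (30 min, 37C). Compound titrations were applied for 18-24 h to 5000 A549 ARE_Fluc cells/well in 5% FBS OPTI-MEM.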
ATXN viability: Viability Counterscreen for Primary qHTS for Inhibitors of ATXN expression | S2 cells (HEK-293 line with an ATXN2-luciferase reporter) viability, CellTiter-Fluor protease fluorescence, 24 h | Potency, µM (top dose mostly 56.7 µM), hits mostly cytotoxic | 0.49% of 400,000 active | AID 651635, 2014; note: nearly all actives have a fitted effect of over 40% in size
Each line names hits and unclear results; the compound was inactive in the other large screens. In the library only some 2.9% were active in any assay of this set; here they are far more common. Calls come from the whole dose curve; as a rule, active = well fitted curve in the direction sought with a large enough effect; inconclusive = small, poorly fitted or top-dose-only effect, or another doubt; inactive = no such curve, though single readings can be large; an effect the other way counts as inactive or inconclusive.

Cc1ccc(CNC(=O)c2cnc(N(C)C)nc2)cc1	none (no result: Nrf2 block)
CC(=O)c1ccc(OCC(=O)Nc2cccc(S(=O)(=O)N3CCCC3)c2)cc1	Nrf2 block 16µM
CCC1=C(OC(=O)N(CC)CC)N2C(=O)OC(=NCCc3c[nH]c4ccccc34)[C@]2(Cc2ccccc2)[C@H]2C1=CC[C@H]1C(=O)NC(=O)[C@H]12	ATXN2 expr inh inconclusive, Nrf2 block inconclusive, ATXN viability inconclusive
COc1ccc(C(C)(C)C)cc1NC(=O)c1cccc(S(=O)(=O)N2CCN(C(C)=O)CC2)c1	none
Cc1ccc(C(=O)NCC2CCCN2S(=O)(=O)c2ccc(C)cc2)cc1 (stereo unspecified)	none
O=C(O)c1cccc(CSc2nnc(-c3ccc(Cl)cc3)o2)c1	Nrf2 block 9.2µM (no result: ATXN2 expr inh)
Cc1ccc(N2CCN(C(=O)Nc3cn(CC(C)C)c(=O)c4ccccc34)CC2)c(C)c1	Nrf2 block inconclusive
O=C(/C=C/c1ccc(F)cc1)NC(=S)NC1CCCCC1	Nrf2 block 11.6µM (no result: ATXN2 expr inh)
CCN(CC)c1ccc(C=Nc2ccc(OC)c(S(=O)(=O)N3CCOCC3)c2)c(O)c1	none (no result: ATXN2 expr inh)
COc1ccc(CNC(=O)c2ccc3c(c2)nc2n3CCCCC2)c(OC)c1	none (no result: ATXN2 expr inh, Nrf2 block, ATXN viability)
COc1ccc(Nc2nc(N)nc(CCl)n2)cc1	Nrf2 activator inconclusive, ATXN viability inconclusive (no result: ATXN2 expr inh)
Cc1ccc(OCCCC(=O)Nc2nc3ccccc3[nH]2)cc1	none
CCc1ccc(-c2cn3nc(C)c(C)nc3n2)cc1	A549 tox inconclusive, ATXN2 expr inh 5µM, Nrf2 block inconclusive (no result: ATXN viability)
O=C(CSc1nnc(-c2ccncc2)n1Cc1ccco1)Nc1ccccc1Cl	none
O=C(O)CNC(=O)c1ccccc1NC(=O)c1ccco1	none
COc1ccc(CNC(=O)CN(C(=O)c2csnn2)c2cccc3c2CCCC3)cc1	none
CCOC(=O)c1c(C)oc2c(F)c(F)c(F)c(F)c2c1=O	A549 tox inconclusive, ATXN2 expr inh 32µM, ATXN viability inconclusive
CC(NC(=O)CCc1nnc(-c2ccc(-c3ccccc3)cc2)o1)c1nc2ccccc2[nH]1 (stereo unspecified)	ATXN2 expr inh 3.8µM, Nrf2 block inconclusive
Cc1nn(C)c(C)c1S(=O)(=O)N1CCC(C(=O)NC(C)c2ccccc2)CC1 (stereo unspecified)	none
C[C@H](CO)N1C[C@H](C)[C@@H](CN(C)S(=O)(=O)c2ccc(F)cc2)Oc2c(NC(=O)Nc3ccc(C(F)(F)F)cc3)cccc2C1=O	ATXN2 expr inh inconclusive, Nrf2 block 18.4µM (no result: ATXN viability)
Cc1ccc([N+](=O)[O-])cc1NC(=O)CN(C)CCOc1ccccc1	Nrf2 block inconclusive
C/C(=C\C(=O)c1ccncc1)Nc1ccccc1O	Nrf2 activator 14.1µM
Cc1ccccc1C(=O)NC(=S)NC1CCS(=O)(=O)C1 (stereo unspecified)	none
CC(C)CCNC(=O)c1cc2c(s1)-c1ccccc1S(=O)(=O)C2	none
COc1ccc(OCC(O)CNC(=O)Nc2cc(C)cc(C)c2)cc1 (stereo unspecified)	none (no result: ATXN2 expr inh)
CCC(=O)c1ccc(OCC(=O)NC2CCN(Cc3ccccc3)CC2)cc1	none
CC(=O)Nc1nc2ccccc2n1Cc1ccc(Cl)cc1	ATXN2 expr inh 18µM, Nrf2 block inconclusive, ATXN viability 25µM
CCN(CC)S(=O)(=O)c1ccc(C)c(NC(=O)Cn2c(=O)cnc3ccccc32)c1	Nrf2 block inconclusive
Cc1cccc(CS(=O)(=O)c2ncc(Cl)c(C(=O)NCc3ccccc3)n2)c1	Nrf2 block inconclusive (no result: ATXN2 expr inh, ATXN viability)
O=C(NCC(=O)N(c1ccc(F)cc1)C(C(=O)NC1CCCCC1)c1ccncc1)c1ccco1 (stereo unspecified)	none
Cc1c(NC(=S)NC(=O)c2ccc(COc3ccccc3)cc2)cccc1C(=O)O	none
Cc1cc(CSc2ccccc2)ccc1NC(=O)COc1ccccc1	Nrf2 block inconclusive
CCOc1ccc(C(C)C)cc1S(=O)(=O)Nc1ccc(Cl)cn1	none (no result: Nrf2 block)
N#C/C(=N\Nc1cccc(Cl)c1)C(=O)c1ccccc1	A549 tox 18.4µM, Nrf2 block inconclusive, ATXN viability inconclusive
C/C(=N\NC(=O)CSCc1ccc([N+](=O)[O-])cc1)c1ccccc1O	ATXN2 expr inh 18µM, Nrf2 block inconclusive, ATXN viability inconclusive
CC(=O)Nc1cccc(-c2csc(Nc3ccc(Cl)cn3)n2)c1	ATXN viability inconclusive (no result: ATXN2 expr inh)
Cc1noc(C)c1COc1ccccc1C(=O)N1CCN(S(=O)(=O)c2ccccc2Br)CC1	ATXN viability inconclusive (no result: ATXN2 expr inh)
CN(Cc1ccccc1)C(=O)CSc1nnc(-c2cccc(Cl)c2)o1	none
NC(Cc1ccc(C(F)(F)F)cc1)c1csc(Nc2ccc(C(=O)NCc3ccco3)cn2)n1 (stereo unspecified)	ATXN2 expr inh 12.6µM, ATXN viability 22.4µM (no result: A549 tox, Nrf2 block)
CCOC(=O)C1CCCN(C(=O)c2ccc(S(=O)(=O)N3CCCC3)cc2)C1 (stereo unspecified)	none
C=C1C(=O)[C@]23C[C@H]1CC[C@H]2[C@]1(C)[C@@H](OC(C)=O)CC[C@@](C)(C(=O)OC)[C@H]1C[C@@H]3OC(C)=O	ATXN2 expr inh inconclusive, Nrf2 activator inconclusive, ATXN viability 32µM (no result: A549 tox, Nrf2 block)
CCOC(=O)c1c(C)nc2sc3c(=O)n(-c4ccc(C(C)=O)cc4)nnc3c2c1-c1ccc(OC)cc1	Nrf2 block 14.6µM
Cc1ccc2occ(CC(=O)Nc3ccc(Cl)c(C(F)(F)F)c3)c2c1	ATXN2 expr inh 25µM, Nrf2 block inconclusive, ATXN viability inconclusive
COc1ccc(Cl)cc1C(=O)Nc1ccc([N+](=O)[O-])cc1Cl	none (no result: ATXN2 expr inh, Nrf2 activator, ATXN viability)
O=C(O)c1cccc(CSc2nnc(COc3ccccc3)o2)c1	none (no result: Nrf2 block)
FC(F)(F)c1cnc(NNC(=S)Nc2ccc(Cl)cc2)c(Cl)c1	A549 tox inconclusive, ATXN2 expr inh inconclusive, Nrf2 block 11.6µM, ATXN viability inconclusive
COC(=O)CSCc1nc(-c2ccc(C(=O)OC)cc2)oc1C	ATXN2 expr inh 4.5µM (no result: Nrf2 block)
Cc1cc(Nc2ncc(Cl)cc2Cl)n[nH]1	none
O=C(c1ccccc1)n1nc(-c2ccco2)nc1NCc1cccs1	ATXN viability inconclusive
O=C(NCc1cccnc1)C1CCC(c2ccc(Cl)cc2)CC1 (stereo unspecified)	ATXN2 expr inh inconclusive, Nrf2 block 23.1µM
Cc1ccc(S(=O)(=O)Nc2ccc3c(c2)CC(=O)N([C@H](C)CO)C[C@@H](C)[C@H](CN(C)Cc2ccc(-c4ccccc4)cc2)O3)cc1	ATXN2 expr inh inconclusive, Nrf2 block inconclusive, ATXN viability 22.4µM
CN(C(=O)c1ccc(Oc2ccc([N+](=O)[O-])cc2)cc1)C1CCCCC1	Nrf2 block 25.9µM
COc1ccc(-n2c(CNc3ccc(C)cc3)nnc2SCC(=O)Nc2nc(-c3ccccc3)cs2)cc1	ATXN2 expr inh 17.8µM, Nrf2 block inconclusive, ATXN viability 22.4µM
CC(OC(=O)/C=C/c1ccco1)C(=O)NC1CCCCC1C (stereo unspecified)	Nrf2 block 13µM
Cc1ccccc1NC(=O)C1CCN(S(=O)(=O)c2c(C)noc2/C=C/c2ccco2)CC1	none (no result: ATXN2 expr inh, ATXN viability)
O=C(Nc1nccs1)c1ccc(S(=O)(=O)NCC2CCCCC2)cc1	Nrf2 block 13µM
CC1(C)CN=C(N(C(=O)Nc2ccccc2)c2ccccc2F)S1	none
